In all, about 330,000 compounds went through this assay and about 4,400 (1.3%) were called active. Many of the other results were omitted from the sample, so actives are more common in it than they were. A number with no mark means an inactive call.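 How the source made its calls: active means growth inhibition of the mutant yeast at or above 50%; inactive means the rest.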

A short description of this test: growth inhibition of tim23-1 ts yeast – luminescence, uHTS, primary screen (AID 463212).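 Further: temperature-sensitive mutant grown at 25 °C; plate controls were DMSO-treated mutant yeast for no effect and medium wells lacking yeast for full effect.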 Particulars: S. cerevisiae tim23-1 growth, BacTiter-Glo luminescence, 24 h; at 20 µM; hits give high values.
Broadly, the inhibition is the relative decrease from the control value, in per cent. As to `O=C(O)c1cccc(NC(=S)N/N=C/c2c[nH]c3ccccc23)c1`, the inhibition was 7.37%.

As to `CC(C)c1ccc(S(=O)(=O)NC2CCCC2)cc1`, the inhibition is 23.4%.

As to `Cc1sc2ncnc(Sc3nc4ccccc4s3)c2c1C`, the inhibition was 14.7%.

As for `C/C(=N\N(C)C)c1ccc(OCCOc2ccc([N+](=O)[O-])cc2)cc1`, the inhibition was 20.4%.

Regarding `Cn1cccc1C(=O)OCC(=O)c1ccc(Br)s1`, the inhibition is 15.9%.

Regarding `O=C(Nc1ccccc1)c1nnsc1S(=O)(=O)c1ccc(Cl)cc1`, the inhibition was 59.8% (active).

As for `COc1ccc(N=Nc2c(-c3ccc(OC)cc3)[nH]oc2=O)cc1`, the inhibition is 2.46%.

With `O=C(c1ccccc1)c1cccn1CC(=O)N1CCN(c2ccc(F)cc2)CC1`, the inhibition was 17.4%.

Consider `CN(C)NC(=O)c1csnc1-c1c(Cl)cccc1Cl`, for which the inhibition was -15.4%.

For `COc1ccc(-c2cn[nH]c2-c2ccc(OC)cc2)cc1`, the inhibition is 47.7%.

Turning to `CCCCN1C(=O)/C(=C(/C#N)C(N)=O)c2ccccc21`, the inhibition is 21.8%.

With `COc1ccc2nc(NC(=O)NC3CCCCC3)sc2c1`, the inhibition was 58.4% (active).

`COc1ccc(/C=C(\C#N)C(=O)OCC(=O)N(C)C2CCS(=O)(=O)C2)cc1` (stereo not drawn): the inhibition was -18.1%.

With `COc1ccc(CNS(=O)(=O)c2cc3c4c(c2)CCN4C(=O)CC3)cc1`, the inhibition was 9.82%.

Consider `CN(CC(=O)Nc1ccc(F)cc1)C(=O)c1ccc(-c2ccc(Cl)cc2)o1`, for which the inhibition is 36.9%.

Consider `O=C(Nc1cc(S(=O)(=O)N2CCOCC2)ccc1N1CCOCC1)c1c(F)cccc1Cl`, for which the inhibition is 14.4%.

In the case of `CC1Cn2c(nnc2-c2cccs2)S1` (stereo not drawn), the inhibition is 3.29%.

Take `Cc1ccc2nc(-c3ccc(NC(=O)c4cccnc4)cc3)oc2c1`: the inhibition is 52% (active).

Regarding `CCOc1ccc(S(=O)(=O)NCCCn2ccnc2)cc1NC(C)=O`, the inhibition was -2.51%.

As to `Cc1cc(C(C)(C)C)cc(C)c1N`, the inhibition is 9.69%.

For the molecule `COc1ccc(N(CC(=O)NC2CCCCC2)S(=O)(=O)c2c(C)[nH]c(=O)[nH]c2=O)cc1`, the inhibition is 6.85%.

Turning to `COc1cccc(-c2sc3ccc(OC)cc3c2-c2ccc(OCCN3CCCCC3)cc2)c1`, the inhibition is 58.8% (active).

As to `CC(=O)C1=C(O)C(=O)N(c2cccnc2)C1c1ccc([N+](=O)[O-])cc1` (stereo not drawn), the inhibition was 4.69%.

Turning to `CCC(C)OC(=O)C(C)Oc1ccc(-c2ccccc2)cc1` (stereo not drawn), the inhibition is 3.46%.

On to `C#CCOc1ccc(/C=C2/C(=O)ON=C2C)cc1OCC`, for which the inhibition is 28.2%.

Turning to `O=S(=O)(c1ccccc1)c1nc(Cc2ccccc2)oc1N1CCOCC1`, the inhibition was 7.56%.

As for `CC(=O)N1N=C(c2ccccc2)OC1c1cccnc1` (stereo not drawn), the inhibition was 0.277%.

Consider `CC[C@@H]1Cc2cc(O)ccc2C2=C1c1ccc(O)cc1C[C@H]2CC`, for which the inhibition was -6.54%.

Take `O=c1ccc2c(-c3ccccc3S(=O)(=O)O)c3ccc(O)c(O)c3oc-2c1O`: the inhibition was 56% (active).

Regarding `COc1ccc(NC(=O)C2=C(C)NC(=O)NC2c2ccccc2[N+](=O)[O-])cc1` (stereo not drawn), the inhibition was 1.02%.

For the molecule `O=C(NCCc1ccco1)c1nn(Cc2ccccc2)c(=O)c2ccccc12`, the inhibition was 8.6%.

Consider `Cc1ccc(S(=O)(=O)NCC(C)NS(C)(=O)=O)cc1` (stereo not drawn), for which the inhibition is -7.63%.

For `Fc1ccccc1COc1ccccc1CNCc1ccncc1`, the inhibition was 3.21%.

As to `O=C(Nc1ccc(S(=O)(=O)Nc2ccccn2)cc1)c1ccccc1`, the inhibition was -13.7%.

For `CC(C)Cn1c(N)c(C(=O)NCc2cccs2)c2nc3ccccc3nc21`, the inhibition was 59.9% (active).

In the case of `Cc1cccc(OCC(=O)Nc2ccc(NC(=O)c3ccco3)c(C)c2)c1`, the inhibition was 22%.

Consider `CC(=O)c1ccc(S(=O)(=O)NCCC(=O)N2CCN(c3ccccn3)CC2)cc1`, for which the inhibition was 12.9%.

For the molecule `Oc1ccccc1-c1cc(-c2ccc(Cl)cc2)n[nH]1`, the inhibition was 56.4% (active).

Take `O=C1NC[C@@H](Cc2ccc(O)cc2)N(CCc2cccc(F)c2)C1=O`: the inhibition was 11.4%.

For `COc1ccc(NC(=O)/C(Cl)=C(/Cl)S(=O)Cc2ccc(C)cc2)cn1` (stereo not drawn), the inhibition was 67% (active).

On to `CC1C(=O)C(C)C(c2ccc(O)cc2)NC1c1ccc(O)cc1` (stereo not drawn), for which the inhibition was 0.501%.

Turning to `CC[C@]12c3[nH]c4ccc(Cl)cc4c3CCN1C(=O)[C@@H](CC(=O)NCCN1CCOCC1)C[C@@H]2C(=O)N1CCN(C(=O)C2CC2)CC1`, the inhibition was 24.7%.

Regarding `CCOC(=O)N1CCN(C(=O)c2ccc3nc4cc(Cl)ccc4c(=O)n3c2)CC1`, the inhibition is 10.4%.

As for `COc1ccccc1-c1n[nH]c2c1[C@H](C)CC[C@H]2C(C)C`, the inhibition was 53% (active).

In the case of `CCOC(=O)c1ccc(NC(=O)c2cccnc2)cc1`, the inhibition was 13.2%.

Turning to `COc1cccc(CNC(C)C(=O)Nc2ccc(S(=O)(=O)N3CCCC3)cc2)c1` (stereo not drawn), the inhibition was 19.6%.

On to `CCc1noc(C)c1C(=O)N1CCCC(N2CCN(c3ccc(F)cc3)CC2)C1` (stereo not drawn), for which the inhibition was -9.74%.

On to `CC(=O)Oc1ccc(N(C(C)=O)S(=O)(=O)c2ccc3ccccc3c2)cc1Br`, for which the inhibition was 59.3% (active).

`Cc1ccc(/C(N)=N/OC(=O)COc2ccc(Cl)c(C)c2)cc1`: the inhibition was 24.2%.

Take `O=C(N[C@H]1C/C=C\C(c2ccc(F)cc2)N(Cc2ccccc2)C(=O)C1)OCC1c2ccccc2-c2ccccc21` (stereo partly drawn): the inhibition is 38.6%.

For the molecule `CC(C)(C)c1ccc(CN2C(=O)c3ccccc3S2(=O)=O)cc1`, the inhibition is 22.3%.

`O=[N+]([O-])c1ccccc1S(=O)(=O)Nc1cccc2cccnc12`: the inhibition was 57.4% (active).

As to `Cc1ccc(-n2c(SCC(=O)N/N=C/C=C/c3ccccc3[N+](=O)[O-])nc3ccccc3c2=O)cc1`, the inhibition is 12.1%.

On to `CC[C@]1(C(=O)OC)[C@H]2C(=O)N(Cc3ccccc3)C(=O)[C@H]2[C@H]2CN=C(SCc3ccc(C#N)cc3)N21`, for which the inhibition was 46.4%.

`O=C(NC(=S)Nc1cccc2c(O)cccc12)c1cccc(Br)c1`: the inhibition was 68.6% (active).

In the case of `Cc1cccc(C)c1NC(=O)CN(C)C(=O)CCC(=O)c1ccccc1`, the inhibition was 15%.

Consider `CCOc1cc(NC(=O)Nc2ccccc2)c(OCC)cc1NC(=O)CC`, for which the inhibition was 7.41%.

Regarding `CN(C)/C=C(/C(=O)c1ccccc1Cl)S(C)(=O)=O`, the inhibition is 8.01%.

`Cc1cc(Nc2ccc(Br)cc2)nc2ccccc12`: the inhibition was 55.5% (active).

As for `COc1cc(NC(=O)c2cccs2)ccc1NC(=O)c1ccccc1Cl`, the inhibition is 55.3% (active).

`COc1cccc(CNc2ncc(-c3ccccc3)n2C)c1`: the inhibition is -8.62%.

As to `CCc1ccc(OCC(=O)N(Cc2ccccc2)C2CCS(=O)(=O)C2)cc1` (stereo not drawn), the inhibition was 9.11%.

For the molecule `O=C(/C=C/c1ccc(Cl)c([N+](=O)[O-])c1)c1cccnc1`, the inhibition was 80.7% (active).

In the case of `O=C(COc1ccccc1F)Nc1nc(-c2ccccn2)cs1`, the inhibition was 28.7%.

Turning to `Cc1cccc(N2CCN(C(=O)/C=C/c3ccco3)CC2)c1C`, the inhibition was 38.9%.

With `CCCCN(CCCC)CC(O)Cn1c2ccccc2c(=O)c2ccccc21` (stereo not drawn), the inhibition is 5.18%.

As for `Cc1cc(C)nc(SCc2ccccc2C#N)n1`, the inhibition is 8%.

Take `O=C(O)CN(Cc1ccco1)S(=O)(=O)c1ccc(F)cc1`: the inhibition was -1.65%.

On to `CCCCCNC(=O)C1c2ccccc2Oc2ccccc21`, for which the inhibition was 18.6%.

`O=C(Nc1nnc(C2CC2)s1)C1=NN(C2CCS(=O)(=O)C2)C(=O)CC1` (stereo not drawn): the inhibition was 9.54%.

In the case of `Cc1cc(O)c(C(=O)/C=C/c2c(F)c(F)c(F)c(F)c2F)c(=O)o1`, the inhibition was 19.1%.

As to `Cn1c(=O)c(C(=O)Nc2ncccn2)c(O)c2ccccc21`, the inhibition is 60% (active).

For `COc1cc(OC)c2c(-c3cccc(-c4cccc(N)c4)c3)cc(=O)oc2c1`, the inhibition was 35.7%.

For `O=C(Nc1ccc(Br)cc1)c1cc(S(=O)(=O)Nc2ccccn2)ccc1Cl`, the inhibition was -0.209%.

`CCc1ccc2oc(-c3ccc(N)cc3)nc2c1`: the inhibition is 65.6% (active).

In the case of `CC1CC2=C(CC1/C=N/NC(N)=S)C(C)(C)CCC2` (stereo not drawn), the inhibition is 50.5% (active).

`Cc1cc(C(=O)COc2ccccc2[N+](=O)[O-])c(C)n1-c1cccc(S(=O)(=O)N2CCOCC2)c1`: the inhibition was 7.4%.

Turning to `Oc1ccc(-c2nnc(Nc3ccccc3)c3ccccc23)cc1`, the inhibition was -5.13%.

With `COC(=O)N/N=C/c1ccc(-c2ccc(Cl)c(Cl)c2)o1`, the inhibition is 54.7% (active).

Turning to `O=C(Nc1nonc1-c1ccc(Cl)cc1)c1ccco1`, the inhibition is 29.1%.

On to `COc1ccccc1NC(=O)c1ccc(N2CC3CC(C2)c2cccc(=O)n2C3)c(NC(=O)c2cccnc2)c1` (stereo not drawn), for which the inhibition is -0.075%.

On to `COC1=C(N2CCOCC2)C(=O)c2ccccc2C1=O`, for which the inhibition is 2.06%.

As to `Oc1ccc2ccccc2c1C=Nc1ccccc1`, the inhibition is 53.2% (active).

Regarding `Cc1ccc(C(=O)/C=C/c2c(C)nn(-c3ccccc3)c2Cl)cc1`, the inhibition is 36.5%.

For `COc1cc(OC)c(C(=S)N2CCCC2)cc1OC`, the inhibition was 11.7%.

`CCOc1ccccc1NC(=O)c1cc(S(=O)(=O)N2CCC3(CC2)OCCO3)ccc1F`: the inhibition was 24.5%.

For the molecule `CCCCNC(=O)CCn1c(=O)c2ccccc2n(Cc2cc(C)ccc2C)c1=O`, the inhibition is -7.13%.

On to `COc1cc2c(C(=O)N(C)c3cc(Cl)ccc3OC)cn(C)c(=O)c2cc1OC`, for which the inhibition was 10%.

For the molecule `CCOC(=O)c1c(NC(C)=O)sc2c(O)c(Br)ccc12`, the inhibition is 20.3%.

For `O=C(CC1CCCCC1)NCc1ccccc1`, the inhibition was 14.8%.

As to `Cc1ccc(S(=O)(=O)c2c[nH]c3ccc(C)cc3c2=O)cc1`, the inhibition was -5.69%.

In the case of `Oc1c(CN2CCCC2)cc(COCc2ccccc2)c2cccnc12`, the inhibition was 12.2%.

For `O=C1NC(Cc2ccc(O)cc2)c2nc3ccc(Cl)cc3c(=O)n2-c2ccccc21` (stereo not drawn), the inhibition was 15%.

The values above are taken from PubChem BioAssay AID463212 (Sanford-Burnham Center for Chemical Genomics, 2010).
